This is a sample that favours compounds with a hit; in the whole collection about 21% have one here.
CHX counter – counter-screen hit for Shiga toxin inhibitors, cycloheximide; actives 12% (n = 300,000); cell reporter, cycloheximide protein synthesis inhibition counterscreen; max response, %; in the data active means max response mostly above about 13%, no sharp cut-off; inactive means mostly below about 14%; further: read at 38.3 µM for the half of the compounds with a filed dose
Pf growth 96h – P. falciparum growth inhibition at 96 hours; AID 504834; P. falciparum luciferase reporter growth, 96 h; Potency, µM (titrated, usually from 28.7 µM), most hits filed as inhibitors; actives 6.9% (n = 320,000)
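Delayed-death screen, second-generation endpoint: infected erythrocytes, 2% hematocrit, 0.05% parasitemia final; 96 hours at 37 C, 5% CO2; luciferase detection reagent; luminescence decrease equals reduced growth.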
NS1 inh – inhibitors of influenza NS1 protein function; actives 0.4% (n = 270,000); Potency, µM (highest dose often 46.1 µM); calls by dose curve; further: actives are rising curves; nearly all actives have a fitted effect of over 50% in size
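OD600 was taken as the measure of yeast growth restored by compound in an NS1-expressing S. cerevisiae strain. Cells had been washed out of glucose medium and diluted 1:100 into galactose -URA medium, pH 6.0.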
Pf growth 48h – inhibits P. falciparum growth in the first generation, 48 h | AID 504832 | actives 5.9% (n = 310,000) | P. falciparum luciferase growth in erythrocytes, 48 h | Potency, µM (titrated, usually from 28.7 µM), hits mostly inhibitors
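Read-out is firefly luciferase luminescence from an integrated reporter in P. falciparum, so falling signal marks reduced parasite growth. Infected erythrocytes were at 2% hematocrit and 0.1% parasitemia (final) in Albumax-supplemented RPMI 1640.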
Shiga toxin inh – blocks Shiga toxin action in Vero cells. actives 9.2% (n = 290,000). inhibition, % at 38.7 µM. Vero cells, Shiga toxin protein synthesis inhibition reporter. AID 2315; in the data active means inhibition mostly above about 28%, no sharp cut-off; inactive means mostly below about 43%
Hits are given with their value; n = inactive; u = inconclusive; x = no result shown; [ ] = remark or other dose. Unless noted, the call rests on the fitted dose curve; in most records, active means well fitted inhibition curve with a large enough effect; inconclusive means small, poorly fitted or top-dose-only effect, or another doubt; inactive means no such curve, though single readings can be large or run the other way.

SMILES | CHX counter | Pf growth 96h | NS1 inh | Pf growth 48h | Shiga toxin inh
Clc1ccc(CSc2ncccn2)cc1 | 32 | x | n | n | 43
COc1ccccc1NC(=S)NC1CCCCC1 | n | 9.28µM | n | n | n
O=C(Nc1ccncc1)Nc1cccc(F)c1 | 29.3 | n | n | u | n
Clc1ccc(N2COC3c4cccc5cccc(c45)C32)cc1 (stereo not given) | n | n | n | u | 49.2
O=C(CCCCCn1c(=S)[nH]c2ccc(N3CCOCC3)cc2c1=O)NCc1ccc(Cl)cc1 | n | n | x | 8.3µM | n
N#C/C(=C\c1ccc2c(c1)OCCO2)C(=O)Nc1nccs1 | n | n | n | n | 93.6
CC(=O)C1=C(O)C(=O)N(c2nccs2)C1c1ccccc1F (stereo not given) | n | n | n | n | n
CCN(Cc1ccccc1)C(=O)c1oc2ccc(C)cc2c1C | n | u | n | n | n
Cc1oc(C(C)(C)C)cc1C(=O)N1CCCC1C(=O)O (stereo not given) | n | n | n | n | n
CNc1ccc(/C=C(\C#N)C(=O)Nc2ccccn2)cc1[N+](=O)[O-] | n | n | n | n | n
Cn1cccc1/C=N/NC(=O)c1ccncc1 | n | n | n | n | n
COc1ccc(C/C(C)=N/NC(=O)C2COc3ccccc3O2)cc1 (stereo not given) | n | n | x | n | n
CC(=O)c1cccc(NC(=O)N2CCCc3ccccc32)c1 | 20.9 | n | n | n | n
CS(=O)(=O)n1nc(-c2ccccc2)nc1N | n | n | n | x | n
Cc1[nH]nc(-c2ccc(OCc3cnn(-c4ccccc4)c3)cc2O)c1Oc1ccc(F)cc1 | n | 9.28µM | n | u | n
O=C(c1ccco1)N1CCN(C2CC(=O)N(c3ccc(C(F)(F)F)cc3)C2=O)CC1 (stereo not given) | n | n | n | n | n
Cc1cc(NC(=O)OC2CCCCC2)ccc1[N+](=O)[O-] | 55 | n | n | n | 123
CC(=O)OC[C@]12CCC(C)=C[C@H]1O[C@@H]1[C@H](O)[C@@H](OC(C)=O)[C@@]2(C)[C@]12CO2 | n | u | n | 0.0033µM | n
COc1ccccc1NC(=O)C(CC(C)C)NC(=O)C1CCCCC1 (stereo not given) | n | 8.3µM | n | x | n
Cc1ccc(-c2nn3c(C)nnc3c3ccccc23)cc1S(=O)(=O)NC(C)c1ccccc1 (stereo not given) | n | 7.4µM | n | u | n
NC(=S)NNC(=O)c1ccccc1Cl | n | n | n | n | n
O=C(O)CC/C(=C\c1cc([N+](=O)[O-])ccc1Cl)c1nc2ccccc2s1 | n | n | n | n | n
CCS(=O)(=O)Nc1ccc(C2=NN(C(=S)Nc3ccccc3)C(c3ccco3)C2)cc1 (stereo not given) | 18 | u | n | u | n
CCOCCCNC(=O)CN1C(=O)COc2ccc(S(=O)(=O)N3CCC(C)CC3)cc21 | n | n | n | n | n
